The list is not random: actives were taken first. Their share in the collection is about 4%.
EBV LMP1 NFkB: EBV LMP1-driven NF-kappaB luciferase reporter inhibitors, primary screen, cell-based, luminescence, single point. LMP1-induced NF-kappaB luciferase reporter cells. inhibition, % at 12.5 µM. 350,000 compounds, 0.69% hits. AID 504558, 2011; in the data active = inhibition above about 41%;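 also: 0% = neutral control wells and 100% = reference inhibitor control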
HIF-2a inh: HIF-2a reporter inhibitors, primary screen, luminescence, 786-0 RCC cells; AID 624352, 2012; 360,000 compounds, 0.72% hits; inhibition, % at 18.8 µM; 786-0 RCC cells HIF-2a reporter, luciferase luminescence, overnight;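 active = inhibition of the luminescence signal of 40% or more relative to plate controls, in a single-dose primary screen at 18.75 µM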
TWEAK Fn14 block: inhibitors of TWEAK-Fn14 signaling, primary screen, luciferase reporter cells, uHTS. TWEAK-stimulated Fn14 reporter cells, luciferase luminescence, 8 h. inhibition, % at 10 µM. 360,000 compounds, 2% hits. AID 1159606, 2016; in the data active = inhibition above about 50%
Peg3 promoter: Peg3 promoter-driven luciferase inhibitors, primary screen, cell-based, HeLa, luciferase luminescence; AID 588405, 2011; inhibition, % at 20 µM; 360,000 compounds, 1.7% hits; HeLa PEG-Prom luciferase reporter, overnight;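 active = inhibition of at least 50% at 20 µM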
TRPM1 prom inh: inhibitors of MITF-dependent TRPM1 promoter reporter, primary screen, cell-based, SK-MEL-5, single point, luciferase. AID 488899, 2010. SK-MEL-5 TRPM1 promoter luciferase, 24 h. 330,000 compounds, 0.83% hits. inhibition, % at 12.5 µM;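 active = mean inhibition across replicates of 60% or more, whatever share of single replicates reaches that level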
TROY signal inh: inhibitors of TROY-driven NF-kB signaling, primary screen, Q293 LMP1-TROYcd cells, NF-kB luciferase, uHTS; inhibition, % at 10 µM; 360,000 compounds, 0.98% hits; Q293 LMP1-TROYcd NF-kB luciferase reporter, 4 h;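 active = compounds whose plate-normalised and pattern-corrected inhibition of the luciferase reporter signal at the single screening dose is 50% or more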
Mdm2-MdmX confirm: retested Mdm2-MdmX interaction blockers, confirmation, cell-based, luminescence, single concentration, set 2. 740 compounds, 99% hits. AID 504601, 2011. SaOS-2 split-luciferase Mdm2/MdmX complementation. inhibition, % at 8 µM. shares compounds with HIF-2a inh;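 active = mean inhibition of the luminescence signal across two replicates at or above 26 percent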
HIF-2a conf: HIF-2a reporter inhibitor retest, confirmation, luminescence, 786-0 RCC cells. shares compounds with HIF-2a inh. HIF-2a luciferase reporter luminescence, overnight. inhibition, % at 18.8 µM. 1,800 compounds, 56% hits. AID 651580, 2012;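 active = mean inhibition across four replicates of at least 40 percent at the single tested concentration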
HIF-1a counter: HIF-1a luciferase reporter signal reduction – MiaPaCa-2 cells, single concentration, counter-screen for HIF-2a inhibitor project, confirmation; AID 651589, 2012; inhibition, % at 18.8 µM; 1,800 compounds, 72% hits; MiaPaCa-2 HIF-1a luciferase reporter, desferoxamine, overnight; shares compounds with HIF-2a inh;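 active = mean inhibition of the reporter signal across four replicates at the single tested dose of 50% or more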
* hit, by the source's call; x = no result shown.

SMILES | EBV LMP1 NFkB | HIF-2a inh | TWEAK Fn14 block | Peg3 promoter | TRPM1 prom inh | TROY signal inh | HIF-2a conf | HIF-1a counter | others
CC(C)CCN1C(N(C)C)=NC[C@@H]1C | 3.1 | -11.6 | 8.0 | -6.2 | -6.5 | 2.0 | x | x
COc1cccc(NC(=O)c2cc3c(=O)n4ccccc4nc3n(CC(C)C)c2=N)c1 | -17.1 | -9.9 | -19.1 | -8.1 | 59.8 | -23.2 | x | x | Mdm2-MdmX confirm=35.8*
CCC(C)(C(=O)NC1CCCCC1)N(C(=O)CC1NC(=O)NC1=O)c1c(C)n(C)n(-c2ccccc2)c1=O (stereo not drawn) | -5.8 | 5.9 | -8.6 | -0.1 | 3.5 | -7.1 | x | x
N=c1sc2ccccc2n1-c1ccccc1 | 5.7 | -13.3 | -28.3 | 21.6 | -0.5 | -0.2 | x | x
CNC[C@H](Cc1ccccc1)NC[C@@H](Cc1cccc2ccccc12)NCCc1ccc(C)cc1 | -8.2 | 22.4 | -44.4 | 96.6* | -5.7 | -1.4 | x | x | Mdm2-MdmX confirm=100.7*
O=C(Nc1nc(-c2ccc3c(c2)OCCO3)cs1)c1ccc(S(=O)(=O)N2CCCCC2)cc1 | 30.5 | -10.2 | 32.1 | 8.2 | 5.6 | 11.4 | x | x
CCOC(=O)C(=Cc1c[nH]c2ccc(S(=O)(=O)N(C)C)cc12)C(=O)OCC | 4.9 | 56.4* | 66.0* | 32.6 | 7.8 | 8.4 | 50.9* | 80.8*
COC(=O)c1ccc(/C=C(\C#N)C(=O)NC(C)c2ccccc2)cc1 (stereo not drawn) | 9.2 | 66.7* | 56.9* | 104.0* | 81.3* | 29.4 | 48.3* | 105.1*
Cc1ccc(/C=C2\SC(=S)N(CCCC(=O)Nc3ccc(O)cc3)C2=O)cc1 | 38.7 | 79.7* | 7.7 | -41.0 | 23.2 | -53.1 | x | x | Mdm2-MdmX confirm=56.8*
CC(=O)N1CCC(O)(c2ccc3c(c2)OCO3)CC1 | 7.3 | 15.1 | -14.3 | 11.8 | -1.4 | 1.3 | x | x
CC(=O)SC(C[N+](=O)[O-])c1cn(C(C)=O)c2ccccc12 (stereo not drawn) | -3.8 | 46.4* | 14.3 | 106.0* | 105.8* | -11.4 | 96.3* | 85.7*
CCOc1ccc2nc(SCc3ccc(CC(=O)O)cc3)c(C#N)cc2c1 | 0.5 | 82.9* | 36.6 | 13.1 | 1.4 | 76.3* | 89.1* | 57.2*
CCc1nnc2n1N=C(c1ccc(OC)cc1)CS2 | 2.8 | 15.4 | 3.7 | -4.9 | 1.5 | -13.2 | x | x
CCCc1n[nH]c2c1C(=O)CC(C)(C)C2 | -6.8 | 16.6 | 6.5 | 9.1 | -6.8 | -2.9 | x | x
O=C(/C=C/c1cn(CC(O)CN2CCCCCC2)c2ccccc12)c1cccs1 (stereo not drawn) | -4.8 | -56.1 | -16.7 | -18.4 | 7.5 | -49.0 | x | x
Cc1cc(C)nc(SCc2ccc(C(=O)NNC(=O)Nc3cccc(Cl)c3)cc2)n1 | 20.8 | 89.8* | 42.6 | 75.1* | 9.2 | 47.8 | 49.6* | 104.8*
COc1ccc(C2CC(c3cccs3)=NN2C(=O)CCl)cc1OC (stereo not drawn) | -5.5 | 3.1 | 49.0 | 103.1* | 83.2* | -52.8 | x | x | Mdm2-MdmX confirm=95.8*
Nc1ccn([C@@H]2O[C@H](C(=O)N(CCC3=CCCCC3)CC3CC3)[C@@H](O)[C@H]2O)c(=O)n1 | x | 3.2 | 2.7 | 2.2 | x | 11.5 | x | x
O=C1C=CC(=O)N1CCCCCCCCCCN1C(=O)C=CC1=O | -4.3 | 70.7* | 26.5 | 102.4* | 91.4* | 30.0 | 61.4* | 80.4*
CC(C)c1cccc(O)c(=O)c1 | 31.9 | 4.7 | 7.3 | 47.7 | x | -6.0 | x | x | Mdm2-MdmX confirm=96.7*
CCOc1ccccc1N(CC(=O)NCCc1ccc(OC)cc1)S(=O)(=O)c1ccc(C)cc1 | -12.3 | 26.7 | 21.5 | 14.0 | x | 20.1 | x | x

Source: PubChem BioAssay (several laboratories)
